Data reported in ChEMBL document CHEMBL1961873, “Compounds: GSK PKIS; Assays: Nanosyn kinase panel” (2012).

Key:
[1] = target: 5'-AMP-activated protein kinase catalytic subunit alpha-2 (Homo sapiens) (UniProt P54646); conditions: at 1 µM
[2] = target: T1, NUAK family SNF1-like kinase 1 (Homo sapiens) (UniProt O60285); conditions: at 0.1 µM
T1 sequence (whole entry): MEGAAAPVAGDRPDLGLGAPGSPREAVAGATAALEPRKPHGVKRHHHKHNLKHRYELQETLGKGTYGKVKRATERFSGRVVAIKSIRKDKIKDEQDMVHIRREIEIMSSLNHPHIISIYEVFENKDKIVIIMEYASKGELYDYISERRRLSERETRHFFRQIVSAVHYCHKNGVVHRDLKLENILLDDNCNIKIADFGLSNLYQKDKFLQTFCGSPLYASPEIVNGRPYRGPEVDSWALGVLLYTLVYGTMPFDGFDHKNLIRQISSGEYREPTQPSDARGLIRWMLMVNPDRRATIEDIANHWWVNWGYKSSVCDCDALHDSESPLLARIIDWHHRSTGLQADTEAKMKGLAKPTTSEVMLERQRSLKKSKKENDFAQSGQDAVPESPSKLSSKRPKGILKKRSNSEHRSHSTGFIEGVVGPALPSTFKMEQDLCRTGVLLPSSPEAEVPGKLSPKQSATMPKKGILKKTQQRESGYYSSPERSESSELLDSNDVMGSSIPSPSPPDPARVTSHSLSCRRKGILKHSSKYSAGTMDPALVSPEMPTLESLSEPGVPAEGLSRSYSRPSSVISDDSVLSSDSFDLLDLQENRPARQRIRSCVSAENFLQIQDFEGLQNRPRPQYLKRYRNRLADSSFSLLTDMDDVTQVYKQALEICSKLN

[3] = target: T1, NUAK family SNF1-like kinase 1 (Homo sapiens); conditions: at 1 µM
[4] = target: T2, Serine/threonine-protein kinase BRSK1 (Homo sapiens) (UniProt Q8TDC3); conditions: at 0.1 µM
T2 sequence (whole entry): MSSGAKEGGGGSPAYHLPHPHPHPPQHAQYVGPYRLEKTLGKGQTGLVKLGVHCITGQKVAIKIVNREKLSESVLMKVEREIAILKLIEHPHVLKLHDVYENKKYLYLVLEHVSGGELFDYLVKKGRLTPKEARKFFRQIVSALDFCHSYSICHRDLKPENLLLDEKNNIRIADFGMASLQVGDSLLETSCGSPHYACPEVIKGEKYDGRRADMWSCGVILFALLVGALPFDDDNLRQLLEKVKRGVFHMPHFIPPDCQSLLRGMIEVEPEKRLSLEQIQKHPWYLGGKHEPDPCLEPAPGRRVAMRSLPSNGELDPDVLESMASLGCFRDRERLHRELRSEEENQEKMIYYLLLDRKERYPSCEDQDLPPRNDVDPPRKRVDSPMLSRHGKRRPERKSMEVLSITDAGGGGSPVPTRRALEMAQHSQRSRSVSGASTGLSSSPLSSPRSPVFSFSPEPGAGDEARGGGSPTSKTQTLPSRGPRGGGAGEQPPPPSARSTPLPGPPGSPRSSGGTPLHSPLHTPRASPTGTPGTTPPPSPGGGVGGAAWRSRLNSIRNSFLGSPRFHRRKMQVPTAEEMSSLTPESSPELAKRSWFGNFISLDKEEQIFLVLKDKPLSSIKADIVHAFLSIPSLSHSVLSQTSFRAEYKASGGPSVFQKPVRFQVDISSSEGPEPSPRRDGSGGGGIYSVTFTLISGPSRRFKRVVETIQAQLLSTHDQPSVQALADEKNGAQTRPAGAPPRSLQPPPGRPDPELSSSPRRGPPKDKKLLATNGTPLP

[5] = target: T2, Serine/threonine-protein kinase BRSK1 (Homo sapiens); conditions: at 1 µM
[6] = target: T3, Serine/threonine-protein kinase BRSK2 (Homo sapiens) (UniProt Q8IWQ3); conditions: at 0.1 µM
T3 sequence (whole entry): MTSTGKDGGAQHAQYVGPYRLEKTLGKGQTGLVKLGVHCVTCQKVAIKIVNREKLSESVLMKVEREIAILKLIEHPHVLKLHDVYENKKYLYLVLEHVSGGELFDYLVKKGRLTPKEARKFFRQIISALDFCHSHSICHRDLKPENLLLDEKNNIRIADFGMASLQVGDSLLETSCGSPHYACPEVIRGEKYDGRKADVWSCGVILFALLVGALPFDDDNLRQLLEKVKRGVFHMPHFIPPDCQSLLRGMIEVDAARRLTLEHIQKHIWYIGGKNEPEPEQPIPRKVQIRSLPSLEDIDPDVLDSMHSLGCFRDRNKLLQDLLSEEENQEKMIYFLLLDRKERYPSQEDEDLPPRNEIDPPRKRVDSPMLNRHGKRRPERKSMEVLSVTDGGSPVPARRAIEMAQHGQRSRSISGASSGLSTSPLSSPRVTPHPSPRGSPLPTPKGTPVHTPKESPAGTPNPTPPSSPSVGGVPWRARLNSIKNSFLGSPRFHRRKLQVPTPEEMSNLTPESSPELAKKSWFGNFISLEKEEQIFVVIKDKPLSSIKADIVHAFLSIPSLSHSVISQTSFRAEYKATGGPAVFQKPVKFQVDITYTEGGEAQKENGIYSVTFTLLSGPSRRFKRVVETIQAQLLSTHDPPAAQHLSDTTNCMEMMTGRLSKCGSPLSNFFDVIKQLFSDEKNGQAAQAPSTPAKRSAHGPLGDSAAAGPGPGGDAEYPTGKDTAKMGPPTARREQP

[7] = target: T3, Serine/threonine-protein kinase BRSK2 (Homo sapiens); conditions: at 1 µM
[8] = target: Calcium/calmodulin-dependent protein kinase type 1D (Homo sapiens) (UniProt Q8IU85); conditions: at 0.1 µM
[9] = target: Calcium/calmodulin-dependent protein kinase type 1D (Homo sapiens) (UniProt Q8IU85); conditions: at 1 µM
[10] = target: Calcium/calmodulin-dependent protein kinase type II subunit alpha (Homo sapiens) (UniProt Q9UQM7); conditions: at 0.1 µM;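 note: reported values are averages (mean inhibition of CAMK2A)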
Sequence of Calcium/calmodulin-dependent protein kinase type II subunit alpha (Homo sapiens) (Q9UQM7 whole entry): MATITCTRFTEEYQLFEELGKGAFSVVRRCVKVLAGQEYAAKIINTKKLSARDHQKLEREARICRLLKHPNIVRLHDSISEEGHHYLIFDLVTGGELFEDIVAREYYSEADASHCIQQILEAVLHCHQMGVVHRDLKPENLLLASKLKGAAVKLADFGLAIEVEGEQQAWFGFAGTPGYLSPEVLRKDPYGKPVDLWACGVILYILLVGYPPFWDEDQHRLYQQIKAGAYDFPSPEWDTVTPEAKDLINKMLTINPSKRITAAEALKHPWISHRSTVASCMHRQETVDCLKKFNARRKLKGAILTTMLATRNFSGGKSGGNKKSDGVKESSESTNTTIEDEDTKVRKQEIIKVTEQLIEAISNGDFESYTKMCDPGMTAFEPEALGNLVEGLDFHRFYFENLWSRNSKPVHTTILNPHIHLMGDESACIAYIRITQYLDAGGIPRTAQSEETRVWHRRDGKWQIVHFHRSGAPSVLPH

Sequence of Calcium/calmodulin-dependent protein kinase type 1D (Homo sapiens) (Q8IU85 whole entry, looked up): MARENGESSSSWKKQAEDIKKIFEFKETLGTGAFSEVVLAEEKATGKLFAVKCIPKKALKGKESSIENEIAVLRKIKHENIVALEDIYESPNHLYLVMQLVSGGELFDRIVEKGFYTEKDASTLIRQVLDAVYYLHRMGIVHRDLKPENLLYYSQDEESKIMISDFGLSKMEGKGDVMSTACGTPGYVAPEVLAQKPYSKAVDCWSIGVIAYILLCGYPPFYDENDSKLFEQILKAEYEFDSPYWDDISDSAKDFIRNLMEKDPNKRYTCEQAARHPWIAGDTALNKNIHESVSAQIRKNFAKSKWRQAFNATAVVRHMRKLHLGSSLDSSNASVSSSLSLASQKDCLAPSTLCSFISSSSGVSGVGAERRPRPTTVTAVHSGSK
Sequence of 5'-AMP-activated protein kinase catalytic subunit alpha-2 (Homo sapiens) (P54646 whole entry, looked up): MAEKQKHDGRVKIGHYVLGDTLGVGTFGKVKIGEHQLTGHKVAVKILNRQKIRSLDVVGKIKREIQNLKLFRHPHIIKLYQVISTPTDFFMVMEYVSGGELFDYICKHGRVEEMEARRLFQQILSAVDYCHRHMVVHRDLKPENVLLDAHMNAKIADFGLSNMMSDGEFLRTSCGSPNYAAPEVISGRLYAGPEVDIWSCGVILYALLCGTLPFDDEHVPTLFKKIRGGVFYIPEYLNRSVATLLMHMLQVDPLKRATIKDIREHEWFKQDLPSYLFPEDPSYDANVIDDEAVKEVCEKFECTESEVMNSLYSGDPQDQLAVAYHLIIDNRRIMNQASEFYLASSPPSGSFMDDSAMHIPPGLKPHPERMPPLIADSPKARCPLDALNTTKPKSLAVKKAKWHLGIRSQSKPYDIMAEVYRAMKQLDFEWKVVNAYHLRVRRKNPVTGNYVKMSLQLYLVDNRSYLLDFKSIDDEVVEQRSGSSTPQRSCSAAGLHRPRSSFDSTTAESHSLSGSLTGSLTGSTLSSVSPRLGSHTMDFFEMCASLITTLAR

Row | SMILES | inhibition [1] [%] | inhibition [2] [%] | inhibition [3] [%] | inhibition [4] [%] | inhibition [5] [%] | inhibition [6] [%] | inhibition [7] [%] | inhibition [8] [%] | inhibition [9] [%] | inhibition [10] [%]
1 | O=C(NCC1CC1)c1ccc(-c2cccc(C(=O)NC3CC3)c2)cc1 | 1.74 | 1.06 | 4.26 | 1.95 | 0.89 | 1.44 | -1.6 | 0.99 | 2.29 | 2.2
2 | O=C(Nc1n[nH]c2cc(-c3cc(F)ccc3F)ccc12)C1CC1 | 9.82 | -2.28 | -2.43 | 2.17 | 15.3 | 3.03 | 14.1 | -0.34 | 1.27 | 1.96
3 | COC(=O)Nc1nc2ccc(Sc3ccc(NC(=O)Nc4cc(C(F)(F)F)ccc4F)cc3)cc2[nH]1 | 1.29 | 3.62 | -4.85 | -1.14 | 0.16 | -0.46 | 1.01 | 0.9 | 0.37 | 3
4 | COc1ccc(C2=C(N3CCc4ccccc43)C(=O)NC2=O)cc1 | 5.49 | 3.26 | 9.32 | 1.07 | 3.32 | 2.56 | 3.2 | 0.57 | 1.29 | 5.74
5 | COc1cc(C)c(N(C)C(=O)CN(C)C)cc1Nc1nc(Nc2cccc(F)c2C(N)=O)c2cc[nH]c2n1 | 3.07 | 0.7 | 4.1 | 0.88 | -0.02 | 0.05 | 0.83 | 1.27 | 2.67 | 3.48
6 | O=C1NC(=O)C(c2cccc(Cl)c2)=C1Nc1ccc(Cl)c(C(=O)O)c1 | -4.09 | -9.56 | 3.08 | -0.75 | 0.27 | 1.73 | 2.47 | -1.22 | -0.07 | 3.4
7 | COc1cccc(-n2cnc3c(N/N=C/c4ccncc4)ncnc32)c1 | 1.47 | 2.39 | 22.3 | -0.01 | 4.34 | -0.23 | 6.3 | 0.54 | -0.39 | 0.58
8 | O=C(Nc1n[nH]c2nc(-c3ccco3)ccc12)C1CC1 | 3.94 | 0.19 | 2.78 | 0.98 | 3.49 | 0.55 | 4.63 | 0.8 | 2.1 | 1.71
9 | CCc1cccc(CC)c1/C=C/c1cncc(C(=O)NC)c1 | 2.36 | 1.6 | 6.57 | 1.79 | 0.96 | 0.46 | 0.3 | 0.62 | 1.99 | 3.18
10 | FC(F)(F)c1cccc(Nc2nccc(-c3cnn4nc(-c5ccccc5)ccc34)n2)c1 | 2.89 | -0.22 | 4.2 | -0.11 | 4.72 | 1.87 | 2.68 | 0.17 | 0.28 | 0.97
11 | c1ccc(Oc2ccc(Nc3ncc(-c4ccccc4)o3)cc2)cc1 | 2.49 | -0.75 | 5.38 | -0.66 | 0.76 | 0 | 1.39 | 0.01 | 0.14 | -0.24
12 | Fc1ccc(-c2c(-c3ccncc3)nc3n2CCS3)cc1 | 4.29 | -0.3 | 1.86 | -0.79 | 0.97 | 0.47 | 3.65 | 2.44 | -0.09 | 0.37
13 | CN1CCN(CCCNc2nc3ccc(Oc4ccc(NC(=O)Nc5cc(C(F)(F)F)ccc5F)cc4)cc3[nH]2)CC1 | 3.1 | 0.88 | 4.39 | 2.48 | 2.58 | 1.15 | 0.19 | 2.28 | 4.38 | 3.27
14 | C[C@@H](Oc1cc(-n2cnc3ccc(OC4CCN(C)CC4)cc32)sc1C(N)=O)c1ccccc1Cl | 9.02 | 22 | 66.8 | 27.6 | 58 | 37.9 | 70.8 | -0.95 | 3.84 | 2.57
15 | Nc1nccc(-c2c(-c3ccc(F)cc3)ncn2C2CCC(O)CC2)n1 (stereo not given) | -1.6 | 9.02 | 39.9 | 0.33 | 1.44 | 1.13 | 1.19 | -2.47 | -0.75 | -3.31
16 | COc1cc(N2CCN(C(C)C)CC2)ccc1Nc1nc(Nc2ccc(F)cc2C(=O)NC[C@@H](O)CO)c2cc[nH]c2n1 | 3.64 | 4.38 | 17.2 | -0.14 | 1.34 | 2.44 | 2.82 | 0.93 | 11 | 4.06
17 | CN(C)CCCNc1nccc(-c2c(-c3ccc(F)cc3)nn3cc(C(F)(F)F)ccc23)n1 | 2.79 | -1.31 | 7.22 | 1.29 | 4.81 | 0.82 | 4.17 | 1.56 | 1.39 | 3.05
